The panel holds about 83,000 compounds, 20% with a hit somewhere; the sample as a whole holds those more often.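 In brief: 96-well plates, 48 h treatment, single concentration, percent growth endpoint.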 Unmarked numbers belong to inactive results. Calls of active or inactive are those of the source. Rule for the calls: active = growth percent below 10; inactive = the rest.

Here are results for nine compounds from PubChem BioAssay (NCI).

What all share (assay): NCI-60 one-dose screen, 48 h (100 = growth as untreated, 0 = no growth, -100 = all killed)
One test has as its system HCT-15 colon. Conditions: 10 µM unless noted.
For a further test, the system named is HT29 colon. Conditions: 10 µM unless noted.
The next test deals with SNB-75 CNS. Conditions: 10 µM unless noted.
Another test concerns PC-3 prostate. Conditions: 10 µM unless noted.
Another test relates to SK-MEL-5 melanoma. Conditions: 10 µM unless noted.
The next test has as its system LOX IMVI melanoma. Conditions: 10 µM unless noted.
The next test concerns SK-MEL-28 melanoma. Conditions: 10 µM unless noted.
In a further test the test system is SK-MEL-2 melanoma. Conditions: 10 µM unless noted.
The test system of another test is EKVX NSCLC. Conditions: 10 µM.
Another test deals with UO-31 renal. Conditions: 10 µM unless noted.
A further test concerns TK-10 renal. Conditions: 10 µM unless noted.
The test system of another test is ACHN renal. Conditions: 10 µM unless noted.
The test system of another test is CCRF-CEM leukemia. Conditions: 10 µM.
The next test relates to MOLT-4 leukemia. Conditions: 10 µM unless noted.
Another test deals with SNB-19 CNS. Conditions: 10 µM unless noted.
In another test the test system is U251 CNS. Conditions: 10 µM unless noted.
The subject of a further test is UACC-62 melanoma. Conditions: 10 µM unless noted.
In a further test the test system is SN12C renal. Conditions: 10 µM unless noted.
Another test concerns CAKI-1 renal. Conditions: 10 µM unless noted.
For the next test, the system named is A498 renal. Conditions: 10 µM unless noted.

Consider `Cc1ccc(C(=O)NN)cc1`, for which the growth with HCT-15 colon was 102%; in the test with HT29 colon, 111%; in the test with SNB-75 CNS, 94.5%; in the test on PC-3 prostate, 109%; in the test on SK-MEL-5 melanoma it was 108%; with LOX IMVI melanoma, 96.5%. Also, the growth with SK-MEL-28 melanoma is 109%; in the test on SK-MEL-2 melanoma, 119%; in the test with EKVX NSCLC, 97.1%; in the test on UO-31 renal, 104%; in the test with TK-10 renal, 110%; in the test on ACHN renal it was 115%. In addition, the figures for the growth with CCRF-CEM leukemia and in the test on MOLT-4 leukemia were 99.5% and 93%, respectively.
Take `C=C(NC(=O)[C@H](C(C)C)N(C)c1cccc2[nH]ccc12)C(=O)OC`: the growth is 95.7% in the test on HCT-15 colon; 99.1% in the test with HT29 colon; 103% in the test with SNB-19 CNS; 99.6% in the test on U251 CNS; 101% with PC-3 prostate; 99.4% in the test on SK-MEL-5 melanoma. Further, the growth with UACC-62 melanoma was 90.5%; in the test with LOX IMVI melanoma, 94.3%; in the test with SK-MEL-28 melanoma, 104%; with SK-MEL-2 melanoma, 104%; in the test with EKVX NSCLC, 93.8%; in the test with SN12C renal, 101%. Moreover, the growth is 80.1% in the test with UO-31 renal; 94.2% in the test on TK-10 renal; 101% with ACHN renal; 92.6% in the test on CAKI-1 renal; 94.4% in the test on A498 renal; 87.1% with CCRF-CEM leukemia. The growth in the test with MOLT-4 leukemia was 107%.
On to `O=C(NC(=S)NNC(=S)NNc1ccccc1)c1ccccc1`, for which the growth in the test with HCT-15 colon is 54%; with HT29 colon, 81.2%; in the test on SNB-75 CNS, 4.67% (active); in the test on PC-3 prostate it was 32.6%; in the test with SK-MEL-5 melanoma, 25.4%; in the test with UACC-62 melanoma, 25.2%. Further, the growth in the test on LOX IMVI melanoma was 48.3%; in the test on SK-MEL-28 melanoma, 59.3%; in the test on SK-MEL-2 melanoma, 24.2%; with SN12C renal, 25.7%; in the test on UO-31 renal it was 54%; in the test with ACHN renal, 70.7%. Further, the growth in the test on CAKI-1 renal is 55.9%; with A498 renal, 78.9%; with MOLT-4 leukemia, 39.3%.
Regarding `CCN(CC)CCOC(=O)c1cccnc1`, the growth in the test on HCT-15 colon is 98.7%; in the test on HT29 colon it was 107%; with SNB-75 CNS, 79.6%; in the test on U251 CNS it was 97.7%; in the test on PC-3 prostate, 99.7%; in the test with SK-MEL-5 melanoma, 98%. The growth with UACC-62 melanoma was 103%; in the test with LOX IMVI melanoma, 90.9%; in the test with SK-MEL-28 melanoma, 98.4%; with SK-MEL-2 melanoma, 91.1%; with SN12C renal, 96.2%; in the test on UO-31 renal, 86.2%. In addition, the growth is 99.3% with ACHN renal, 99.6% in the test with CAKI-1 renal, 62.5% with A498 renal and 94.2% in the test on MOLT-4 leukemia.
`CCOC(=O)NNc1[nH]c(-c2ccc(OC)cc2)cc1C#N`: the growth with HCT-15 colon is 107%; in the test with HT29 colon, 132%; in the test with SNB-19 CNS, 98.6%; in the test on U251 CNS, 98.2%; in the test with PC-3 prostate it was 99%; in the test with SK-MEL-5 melanoma it was 88.9%. The growth was 76.1% in the test on UACC-62 melanoma; 91.6% in the test on LOX IMVI melanoma; 182% in the test on SK-MEL-28 melanoma; 105% in the test on SK-MEL-2 melanoma; 102% in the test with EKVX NSCLC; 94.7% in the test with SN12C renal. For the same compound, the growth in the test with UO-31 renal is 87.8%; in the test on TK-10 renal it was 92.7%; in the test with ACHN renal it was 81.2%; with CAKI-1 renal it was 121%; with A498 renal it was 99.8%; with CCRF-CEM leukemia, 7.58% (active). Also, in the test on MOLT-4 leukemia, the growth is 8.55% (active).
As to `CCC(C)(CC)c1ccc(O)c(C)c1`, the growth with HCT-15 colon is 101%; in the test with HT29 colon, 104%; in the test with SNB-75 CNS, 86.2%; in the test on U251 CNS, 97.7%; in the test on PC-3 prostate, 98.9%; in the test on SK-MEL-5 melanoma, 104%. Moreover, the growth was 109% in the test with UACC-62 melanoma; 97% in the test on LOX IMVI melanoma; 110% in the test on SK-MEL-28 melanoma; 82.2% in the test on SK-MEL-2 melanoma; 102% with SN12C renal; 102% in the test with UO-31 renal. Also, the growth with ACHN renal is 106%; in the test on CAKI-1 renal, 109%; with A498 renal it was 100%; with MOLT-4 leukemia it was 106%.
For `Cc1ccc2c(O)c(O)cc(NC(C)CCCN)c2n1` (stereo not given), the growth is 116% with HCT-15 colon; 47.7% in the test on HT29 colon; 87.7% in the test with SNB-19 CNS; 25.7% in the test with U251 CNS; 89.2% in the test on PC-3 prostate; 95.7% in the test with SK-MEL-5 melanoma. For the same compound, the growth in the test on UACC-62 melanoma is 113%; in the test with LOX IMVI melanoma it was 31.2%; in the test on SK-MEL-28 melanoma it was 131%; in the test with SK-MEL-2 melanoma, 75%; in the test with EKVX NSCLC, 78%; in the test with SN12C renal, 32.2%. The growth in the test on UO-31 renal is 96.8%; with TK-10 renal, 104%; in the test on ACHN renal, 108%; in the test on CAKI-1 renal, 87.4%; with A498 renal, 81.3%; in the test with CCRF-CEM leukemia, 39.9%. Moreover, in the test on MOLT-4 leukemia, the growth was 7.64% (active).
On to `C=CCN(C)C`, for which the growth is 113% in the test with HCT-15 colon; 113% in the test with HT29 colon; 102% with SNB-19 CNS; 102% in the test on U251 CNS; 105% with PC-3 prostate; 108% in the test with SK-MEL-5 melanoma. Moreover, the growth with UACC-62 melanoma is 101%; with LOX IMVI melanoma, 99.8%; with SK-MEL-28 melanoma, 110%; with SK-MEL-2 melanoma it was 113%; in the test on EKVX NSCLC it was 92%; in the test with SN12C renal it was 94.7%. Further, the growth was 93.3% in the test on UO-31 renal; 119% with TK-10 renal; 105% in the test on ACHN renal; 92.5% with CAKI-1 renal; 91.1% with A498 renal.
Regarding `OCCN1CCCN(CCCN2c3ccccc3Sc3ccc(C(F)(F)F)cc32)CC1`, the growth is 61.6% in the test with HCT-15 colon; 8.24% (active) in the test on HT29 colon; 50.4% with SNB-75 CNS; 33.6% with U251 CNS; 57.2% in the test with PC-3 prostate; 36.3% in the test on SK-MEL-5 melanoma. Moreover, the growth with UACC-62 melanoma was -46.3% (active); in the test with LOX IMVI melanoma, 49%; in the test with SK-MEL-28 melanoma it was 30.7%; in the test with SK-MEL-2 melanoma it was 81.5%; with UO-31 renal, 41.8%; in the test with ACHN renal, 68%. Also, the growth in the test with CAKI-1 renal is 85.7%; with A498 renal, 73.7%; with MOLT-4 leukemia, 23.4%.
